Rows were chosen to be rich in hits. Some 13% of all compounds tested hit in one or more screens of this group.
KDM4E inh – qHTS Assay for Inhibitors of Human Jumonji Domain Containing 2E (JMJD2E) | JMJD2E catalytic domain, FDH-coupled NADH fluorescence (FDH is formaldehyde dehydrogenase) | Potency, µM (highest dose often 57.1 µM), for inactives: at the top dose activity change, negative = inhibition, actives largely listed as inhibitors | 1.6% of 230,000 active | AID 2147, 2009; active = well fitted inhibition curve with a large enough effect, not every such curve was filed as active; inconclusive = small, poorly fitted or top-dose-only effect, or another doubt; inactive = no such curve, though single readings can be large or run the other way;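 also: potency is read from the fitted curve at half-maximal effect; 0% = wells with enzyme and -100% = buffer wells without enzyme; nearly all actives have a fitted effect of over 50% in size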
ALDH1A1 block – qHTS Assay for Inhibitors of Aldehyde Dehydrogenase 1 (ALDH1A1) | Aldehyde dehydrogenase 1A1 (Homo sapiens), P00352 | Purified ALDH1A1, NADH fluorescence, propionaldehyde substrate | Potency, µM (highest dose often 75.3 µM), without a hit: top-dose activity, negative = inhibition, hits mostly inhibitors | 7.3% of 220,000 active; active = well fitted inhibition curve with a large enough effect, not every such curve was filed as active; inconclusive = small, poorly fitted or top-dose-only effect, or another doubt; inactive = no such curve, though single readings can be large or run the other way;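 also: potency is read from the fitted curve at half-maximal effect; plate controls were no enzyme wells and a reference inhibitor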
Target sequence (P00352 whole entry, looked up): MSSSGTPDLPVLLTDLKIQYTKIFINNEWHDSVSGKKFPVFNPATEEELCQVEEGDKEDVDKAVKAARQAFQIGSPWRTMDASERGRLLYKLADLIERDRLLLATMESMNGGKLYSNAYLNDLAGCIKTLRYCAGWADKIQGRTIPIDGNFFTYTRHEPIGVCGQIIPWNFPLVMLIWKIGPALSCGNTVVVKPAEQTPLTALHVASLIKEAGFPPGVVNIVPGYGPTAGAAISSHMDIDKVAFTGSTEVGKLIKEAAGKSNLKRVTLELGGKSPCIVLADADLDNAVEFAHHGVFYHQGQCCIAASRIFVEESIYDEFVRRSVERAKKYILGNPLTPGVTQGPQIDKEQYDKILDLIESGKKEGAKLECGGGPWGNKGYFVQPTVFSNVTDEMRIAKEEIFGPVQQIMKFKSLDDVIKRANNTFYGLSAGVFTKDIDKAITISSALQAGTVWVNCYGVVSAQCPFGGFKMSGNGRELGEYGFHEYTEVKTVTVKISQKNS
LMNA splice mod – qHTS Assay for Modulators of Lamin A Splicing; HeLa LMNA splicing GFP/RFP minigene ratio, 48 h; Potency, µM (top dose mostly 46.1 µM), for inactives: at the highest dose ratio change, negative = inhibition, hits mostly inhibitors; 0.01% of 200,000 active; active = well fitted inhibition curve with a large enough effect in the signal ratio, with a control signal flat, not every such curve was filed as active; inconclusive = small, poorly fitted or top-dose-only effect, or effect the other way, or a change in a side signal; the % refers to the signal ratio; also: potency is read from the fitted curve at half-maximal effect; % is scaled to controls: 0 for no effect and ±100 for the full control effect
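Read-out is the ratio of GFP to DsRed2 object intensity, acquired by 488 nm laser-scanning cytometry on HeLa lamin A-EGFP minigene reporter cells. Compound incubation 48 hrs at 37 °C in Opti-MEM with 2% FBS; DMSO 0.5% final.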
miR-21 act – qHTS Assay for Modulators of miRNAs and/orActivators of miR-21 | Potency, µM (doses to about 38.3 µM), for the others: top-dose activity change, positive = activation, usual class: activators | 340,000 tested, under 10 active | AID 2288, 2010 | HeLa miR-21 FLuc reporter, luciferase, 48 h;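 also: % of control where 0% means no effect; miR-21 action dims this reporter so a rising signal means less miR-21 action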
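Using DMEM plus 10% FBS, HeLa miR-21-FLuc cells are incubated with test compounds (final up to about 40uM) for 48 hours; firefly luciferase signal is then imaged following reagent-mediated lysis.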
G9a block – qHTS Assay for Inhibitors of Histone Lysine Methyltransferase G9a; 8.8% of 350,000 active; G9a H3K9 monomethylation, AlphaScreen, 2 h; Potency, µM (titrated, usually from 102 µM), for the others: at the highest dose activity, negative = inhibition, usual class: inhibitors; also: potency is read from the fitted curve at half-maximal effect; % is scaled to controls: 0 for no effect and ±100 for the full control effect; nearly all actives have a fitted effect of over 75% in size
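Signal arises when biotinylated H3K9 peptide, once monomethylated, bridges streptavidin donor and antibody-captured acceptor beads. Enzyme at 20 nM was preincubated 15 min with test compounds; peptide 500 nM and SAM 20 uM then reacted for 2 h.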
Sfp PPTase inh – qHTS Assay for Inhibitors of Bacillus subtilis Sfp phosphopantetheinyl transferase (PPTase); Biochemical Sfp PPTase activity, qHTS; 3.5% of 310,000 active; Potency, µM, for the others: largest response in the series, negative = inhibition, actives largely listed as inhibitors;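 also: the enzyme is Sfp with the accession as filed and its product quenches rhodamine fluorescence; potency is read from the fitted curve at half-maximal effect; 0% = enzyme reaction without inhibitor and -100% = no enzyme wells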
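Compounds were incubated with enzyme (final 15 nM) for 15 min at room temperature before substrate addition started the reaction. Fluorescence at 525 nm excitation, 598 nm emission was recorded immediately and after 30 minutes.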
Active calls of the source: *; ? = inconclusive; . = not tested or not shown; [ ] = remark or other dose. Unless noted, calls follow the shape of the dose curve; as a rule, active = well fitted curve in the direction sought with a large enough effect; inconclusive = small, poorly fitted or top-dose-only effect, or another doubt; inactive = no such curve, though single readings can be large; an effect the other way counts as inactive or inconclusive.

SMILES	KDM4E inh	ALDH1A1 block	LMNA splice mod	miR-21 act	G9a block	Sfp PPTase inh
CN(C)c1ccc(Cl)cc1N	-1%	2%	-28%[46 µM]	-2%	25µM*	4%
Cc1cc(N)n(-c2ccc(Oc3ccccc3)c(S(=O)(=O)O)c2)n1	0%	15%	.	3%	50µM*	?
Cc1ccc(S(=O)(=O)Nc2ccc(O)c(S(=O)(=O)c3ccc(C)cc3)c2)cc1	.	.	.	1%	.	2%
O=[N+]([O-])C1=CC=C2C(=NC3(CCCCC3)N2O)C1=NCCO	-3%	?	8%	1%	?	40µM*
CC(=O)N1CCCc2cc(S(=O)(=O)N3CCCC(C(=O)N4CCN(c5ccccc5F)CC4)C3)ccc21 (configuration not stated)	.	.	-1%[46 µM]	26%	3%[59 µM]	.
O=C(C1=C(Nc2ccccc2)c2ccccc2S(=O)(=O)N1)c1ccccc1	-1%	?	1%	1%	25µM*	89µM*
COCC(=O)N1CCC2(CCN(Cc3nccs3)CC2)CC1	.	9%	.	.	-7%[12.7 µM]	28%
COc1ccc(-c2nnc(SCC(=O)Nc3cc(OC)ccc3OC)nc2-c2ccc(OC)cc2)cc1	.	.	-5%[46 µM]	5%	-36%[59 µM]	.
CCOP(=O)(c1ccc(N(C)C)cc1)C(O)c1ccc(C)cc1 (configuration not stated)	.	.	.	-3%	-4%	20%
CCOC(=O)c1ccc(NC(=O)CC2Sc3ncnn3C2=O)cc1 (configuration not stated)	1.8µM*	1µM*	-16%	0%	2.2µM*	22µM*
O=C(CCNC(=O)c1ccccc1Cl)Nc1ccccc1N1CCCC1	.	.	.	-1%	.	3%
Cn1c(=O)n(C)c2cc(NS(=O)(=O)c3ccc(Br)cc3)c(NCc3ccccc3)cc21	.	.	.	-29%	?	.
O=C(Nc1ccc(C(=O)O)cc1)/C(=C\C=C\c1ccccc1)NC(=O)c1ccccc1Br	.	.	.	-8%	.	4%
COc1ccc(S(=O)(=O)N(n2c(C)nnc2-n2nc(C)cc2C)S(=O)(=O)c2ccc(OC)cc2)cc1	3%	-3%	-4%	-28%	25µM*	-6%
CCOc1cccc2sc(N3CCN(C(=O)C(C)(C)C)CC3)nc12	.	.	6%[46 µM]	-18%	-21%[59 µM]	.
CN(C)CCSc1nnc(-c2ccccc2)o1	-2%	2%	-15%	-27%	40µM*	7%
CCOc1ccccc1CN(CCc1ccc2c(c1)OCO2)Cc1cccc(OC)c1OC	.	.	.	?	2.5µM*	.
C[C@]12CCC(=O)C=C1CC[C@@H]1[C@H]2[C@@H](O)C[C@@]2(C)[C@H]1CC[C@]2(O)C(=O)CO	.	.	-19%	.	20%[59 µM]	15%
COc1ccc(N2C(=O)CC(Nc3ccc(C)cc3)C2=O)cc1 (configuration not stated)	-9%	-3%	0%	0%	22%	17%
CC(=O)N/C(=C\c1ccccc1)C(=O)Nc1ccccc1C	3%	-4%	.	-7%	?	8%
CCN(CC(=O)NCc1ccc(Cl)cc1)C(=O)/C=C/c1ccco1	-14%	?	-17%[46 µM]	-4%	-27%	-2%
COc1cccc(-c2nc(CS(=O)CC(=O)NCc3ccc4c(c3)OCO4)c(C)o2)c1 (configuration not stated)	-3%	?	-6%	-3%	50µM*	12%
CC1CCCN(C(=O)c2cccc(S(=O)(=O)N3CCCC3)c2)C1 (configuration not stated)	.	.	.	.	-7%[12.7 µM]	.
NS(=O)(=O)c1ccc(CNC(=O)c2csc3c2CCCC3)cc1	1%	-8%	17%[46 µM]	-26%	20µM*	3%
Cc1cc2nc3c(=O)[nH]c(=O)nc-3n(CC(O)C(O)C(O)CO)c2cc1C (configuration not stated)	?	?	?	.	6.3µM*	15%
SMILES	KDM4E inh	ALDH1A1 block	LMNA splice mod	miR-21 act	G9a block	Sfp PPTase inh
CCNc1ncc2nc(-c3ccc(Cl)cc3)c(=O)n(Cc3ccc(F)cc3)c2n1	.	?	?	.	12%[0.501 µM]	23%
c1coc(CN2CCN(C(c3cccs3)c3nnnn3C3CCCC3)CC2)c1 (configuration not stated)	-1%	?	2%	-7%	50µM*	12%
C=CCc1ccccc1OCCn1ccnc1	-23%	-18%	5%	-5%	8.9µM*	-5%
COc1ccc(C(C)=O)cc1COC(=O)c1cc2ccccc2cc1O	.	.	.	-1%	45µM*	14%
Cc1nc2ccccn2c1C(=O)CSc1ccccc1	4%	-14%	30%[9.22 µM]	-24%	4%	11%
COC(=O)C(/C=C/C(C)Cc1cc(Br)cc(OCc2ccccc2)c1OC)OCc1ccccc1 (configuration not stated)	.	-10%[13.5 µM]	.	.	.	-14%
CC1CN(C(=O)c2ccc(COc3ccc(C(C)C)cc3)o2)CC(C)O1 (configuration not stated)	-10%	28µM*	.	-39%	17%[0.501 µM]	?
O=C(NC(=S)NCCN1CCOCC1)c1ccccc1	-4%	-5%	-10%	-22%	-15%	15%
O=C(NN(C(=O)c1ccccc1)c1ccccc1)c1ccccc1	18%	1%	.	-2%	22µM*	13%
CCOC(=O)C(=NC1CCS(=O)(=O)C1)NNc1cc(Cl)ccc1Cl (configuration not stated)	?	.	.	0%	?	-6%
COc1cccc(CNCc2cccnc2)c1OCc1ccccc1	-6%	-1%	?	-1%	79µM*	9%
Cn1c(=O)c2c(nc(SCc3cccnc3)n2Cc2ccccc2)n(C)c1=O	-6%	22µM*	10%	-11%	?	79µM*
COc1ccc(CC(CC(=O)O)C(=O)Nc2ccc(Cl)c(Cl)c2)cc1 (configuration not stated)	.	.	.	0%	6%	15%
O=C(O)[C@H]1CN(CCCP(=O)(O)O)CCN1	5%	0%	.	.	.	8%
CCCCCCCCCCOCC(O)CN (configuration not stated)	.	.	.	.	1%[12.7 µM]	0%
CC1C(=O)N2CCCc3cc(NS(=O)(=O)c4ccc(F)cc4)cc1c32 (configuration not stated)	.	.	.	.	50µM*	.
O=C(O)c1nccnc1C(=O)Nc1ccc(S(=O)(=O)N2CCOCC2)cc1	-6%	.	.	0%	45µM*	6%
Cc1cccc(C)c1NC(=O)CN(C)S(=O)(=O)c1ccc2[nH]c3c(c2c1)CCCC3	.	.	?	29%	14µM*	.
O=[N+]([O-])c1ccc(O)c(-c2cc(C(F)(F)F)nc(-c3ccccc3)n2)c1	.	.	.	?	-19%	-1%
O=C(CSc1nc2ccc(NC(=O)CSc3nnnn3-c3ccccc3)cc2s1)Nc1ccccc1	-2%	?	-14%	-14%	-42%[59 µM]	-3%
